Source: PubChem BioAssay

assay: P. aeruginosa biofilm formation inhibitors, primary screen, strain PAO1, LB-PBS medium, absorbance 600 nm (AID 1176); note: test concentration not given here; conditions: P. aeruginosa PAO1 growth/biofilm, A600, 12 h; higher = more signal; call rule not given here

z-score, inactive:
CO[C@@H](C(C)C)[C@@H](C)C1OC(=O)CC1O (stereo partly specified) -0.139
CCN1C(=O)[C@H]2[C@H]3[C@H](O)[C@H](O)CC(=NO[C@H](C)c4cn([C@@H]5COC[C@H]5O)nn4)[C@@H]3CC[C@H]2C1=O 1.46
CCOC(=O)[C@H](CC(C)C)NC(=O)CCC1CC(OC(=O)NCCc2ccc(F)cc2)CC2(CCCC(COC(=O)NCc3cccc(C(F)(F)F)c3)O2)O1 (stereo partly specified) 0.672
O=C1CCCC=C1C(O)C1CCCCC1 (stereo unspecified) -0.458
COc1ccc(COC(=O)NN=C2C[C@@H](O)[C@@H](O)[C@@H]3[C@@H]4C(=O)N(C5CCCCC5)C(=O)[C@@H]4CC[C@@H]23)cc1 -0.118
O=C1C2=CC[C@H]3C(=O)N(C4CCCCC4)C(=O)[C@H]3[C@H]2[C@H](O)[C@@H]2O[C@H]12 -0.2
O=C1C[C@@H](O)[C@@H](O)[C@@H]2[C@@H]3C(=O)N(C4CCCCC4)C(=O)[C@@H]3CC[C@@H]12 -1.13
C=CC[C@@H]1C=C[C@H](ON=CC[C@@H]2C=C[C@H](OC(C)=O)[C@@H](COC(C)=O)O2)[C@@H](CO)O1 -0.242
CC(CCC(=O)OC[C@H]1O[C@H](C#Cc2ccccc2)C=C[C@@H]1Oc1ccc(C)cc1)=NO[C@H](C)c1cn([C@@H]2COC[C@H]2O)nn1 1.12
COC(=O)[C@@H]1CC[C@H](C)[C@@H](c2ccc(C)cc2)N1C(=O)c1ccc(C=NOC[C@@H](O)[C@H]2O[C@@H]3OC(C)(C)O[C@@H]3[C@H]2O)cc1 0.642
C=CC[C@@H]1C=C[C@H](Oc2ccc(C)cc2)[C@@H](COC(=O)NCc2cccc3ccccc23)O1 0.119
CCOC(=O)[C@H](CC(C)C)NC(=O)CCC1CC(OC(=O)NCc2ccc3c(c2)OCO3)CC2(CCCC(COC(=O)NCCC(C)C)O2)O1 (stereo partly specified) 0.462
CCOC(=O)CCN1C(=O)[C@H]2[C@H]3[C@H](O)[C@H](O)CC(=NO[C@@H]4O[C@H](CO)[C@@H](O)[C@H](O)[C@H]4O)[C@@H]3CC[C@H]2C1=O 0.48
COC(=O)[C@H](C)NC(=O)CCC1CC(OC(=O)NCc2ccc3c(c2)OCO3)CC2(CCCC(COC(=O)NCCCN3CCCC3=O)O2)O1 (stereo partly specified) 0.226
Cc1ccc(S(=O)(=O)N[C@@H]2COC(=O)CC=C[C@@H](C)[C@H](NS(=O)(=O)c3ccc(C)cc3)COC(=O)[C@H](C)NC(=O)CC=C[C@H]2C)cc1 -0.143
CCOC(=O)[C@H](CC(C)C)NC(=O)CCC1CC(OC(=O)NCc2ccc3c(c2)OCO3)CC2(CCCC(COC(=O)NCCOC)O2)O1 (stereo partly specified) -0.516
